Measurements as given in ChEMBL document CHEMBL3988442, “University of Dundee, Small-Polar-MMV Screening Library” (2021).
For some of these results: Results with a measured potency or affinity are listed apart.

Assays:
Parameters in all cases: scale not given: direction of the effect not stated beside the values
[1] = molecular target: Protein translocase subunit SecA (Escherichia coli (strain K12)) (UniProt P10408); experiment: Assay to Identify E. coli SecA ATPase Inhibitors; assay type: functional; settings: 30 µM
Chain of Protein translocase subunit SecA (Escherichia coli (strain K12)) (P10408 whole entry): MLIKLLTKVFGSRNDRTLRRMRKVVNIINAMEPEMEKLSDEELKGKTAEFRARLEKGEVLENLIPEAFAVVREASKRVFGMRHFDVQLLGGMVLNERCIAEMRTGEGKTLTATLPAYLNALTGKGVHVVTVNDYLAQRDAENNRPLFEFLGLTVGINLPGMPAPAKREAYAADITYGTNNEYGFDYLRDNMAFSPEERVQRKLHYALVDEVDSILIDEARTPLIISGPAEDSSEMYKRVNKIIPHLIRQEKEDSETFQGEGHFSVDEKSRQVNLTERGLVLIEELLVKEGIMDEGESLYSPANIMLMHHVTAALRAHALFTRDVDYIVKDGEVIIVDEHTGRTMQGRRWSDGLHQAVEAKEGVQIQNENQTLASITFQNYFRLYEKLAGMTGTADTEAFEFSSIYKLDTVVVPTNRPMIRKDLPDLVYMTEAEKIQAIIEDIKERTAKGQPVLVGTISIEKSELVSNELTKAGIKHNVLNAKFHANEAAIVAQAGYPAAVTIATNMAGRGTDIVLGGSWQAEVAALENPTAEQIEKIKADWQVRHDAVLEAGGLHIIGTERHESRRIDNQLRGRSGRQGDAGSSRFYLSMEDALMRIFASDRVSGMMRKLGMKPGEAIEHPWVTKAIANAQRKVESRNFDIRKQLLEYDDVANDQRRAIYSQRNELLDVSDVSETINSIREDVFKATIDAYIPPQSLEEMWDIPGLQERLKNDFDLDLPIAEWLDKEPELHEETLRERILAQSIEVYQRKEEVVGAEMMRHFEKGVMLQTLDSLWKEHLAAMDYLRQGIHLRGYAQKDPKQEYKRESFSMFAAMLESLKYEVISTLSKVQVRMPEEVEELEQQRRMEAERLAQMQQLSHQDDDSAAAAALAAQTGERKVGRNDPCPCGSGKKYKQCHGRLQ

[2] = molecular target: T1, Ubiquitin-activating enzyme e1, putative (Leishmania donovani (strain BPK282A1)) (UniProt E9BSI1); experiment: Leishmania donovani Ubiquitin Activating Enzyme (LdE1); assay type: functional; settings: 30 µM
T1 sequence (whole entry): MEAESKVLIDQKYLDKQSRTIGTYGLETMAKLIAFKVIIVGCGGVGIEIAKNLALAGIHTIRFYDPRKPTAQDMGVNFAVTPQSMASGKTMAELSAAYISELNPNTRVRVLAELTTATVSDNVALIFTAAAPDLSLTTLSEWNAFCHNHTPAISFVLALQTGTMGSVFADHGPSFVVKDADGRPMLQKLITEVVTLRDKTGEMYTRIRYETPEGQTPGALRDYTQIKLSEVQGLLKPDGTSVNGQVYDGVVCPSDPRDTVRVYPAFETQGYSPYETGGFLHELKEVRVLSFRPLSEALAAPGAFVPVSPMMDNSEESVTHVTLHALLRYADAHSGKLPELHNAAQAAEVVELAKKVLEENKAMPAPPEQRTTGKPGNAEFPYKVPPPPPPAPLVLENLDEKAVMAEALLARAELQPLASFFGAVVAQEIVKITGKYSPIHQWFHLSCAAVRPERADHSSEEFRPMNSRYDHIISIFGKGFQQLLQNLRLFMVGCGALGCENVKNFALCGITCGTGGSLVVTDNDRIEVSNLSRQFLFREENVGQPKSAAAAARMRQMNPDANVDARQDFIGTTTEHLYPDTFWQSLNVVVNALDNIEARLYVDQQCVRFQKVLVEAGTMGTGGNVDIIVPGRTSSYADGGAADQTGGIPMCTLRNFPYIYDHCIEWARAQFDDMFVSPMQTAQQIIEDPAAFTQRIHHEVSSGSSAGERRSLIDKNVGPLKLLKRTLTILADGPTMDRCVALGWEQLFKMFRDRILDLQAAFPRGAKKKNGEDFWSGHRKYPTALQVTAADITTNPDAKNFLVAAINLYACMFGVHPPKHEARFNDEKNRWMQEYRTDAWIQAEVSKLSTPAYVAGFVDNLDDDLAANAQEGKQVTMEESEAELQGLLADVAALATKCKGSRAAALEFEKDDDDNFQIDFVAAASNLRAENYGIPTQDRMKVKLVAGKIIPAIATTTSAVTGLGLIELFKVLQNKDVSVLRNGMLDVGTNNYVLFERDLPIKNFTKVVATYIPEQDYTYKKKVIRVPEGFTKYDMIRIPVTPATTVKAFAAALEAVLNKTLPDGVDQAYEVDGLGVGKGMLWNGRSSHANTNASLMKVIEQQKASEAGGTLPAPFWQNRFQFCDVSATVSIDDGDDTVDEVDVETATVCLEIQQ

[3] = molecular target: AMP-activated protein kinase, AMPK (Homo sapiens) (UniProt P54646+O43741+P54619+Q9UGJ0+Q9Y478+Q13131+Q9UGI9); experiment: AMP-dependent Kinase enzyme assay. An in vitro enzyme assay that detects ADP turnover that is directly proportional to AMPK activity. This uses naive AMPK that is activated during the assay with MK-8722; assay type: functional; settings: 30 µM
[4] = molecular target: Sialic acid-binding Ig-like lectin 9 (Homo sapiens) (UniProt Q9Y336); experiment: Hs-Siglec9 ALPHAscreen SOP 20170721; settings: 10 µM
Chain of Sialic acid-binding Ig-like lectin 9 (Homo sapiens) (Q9Y336 whole entry): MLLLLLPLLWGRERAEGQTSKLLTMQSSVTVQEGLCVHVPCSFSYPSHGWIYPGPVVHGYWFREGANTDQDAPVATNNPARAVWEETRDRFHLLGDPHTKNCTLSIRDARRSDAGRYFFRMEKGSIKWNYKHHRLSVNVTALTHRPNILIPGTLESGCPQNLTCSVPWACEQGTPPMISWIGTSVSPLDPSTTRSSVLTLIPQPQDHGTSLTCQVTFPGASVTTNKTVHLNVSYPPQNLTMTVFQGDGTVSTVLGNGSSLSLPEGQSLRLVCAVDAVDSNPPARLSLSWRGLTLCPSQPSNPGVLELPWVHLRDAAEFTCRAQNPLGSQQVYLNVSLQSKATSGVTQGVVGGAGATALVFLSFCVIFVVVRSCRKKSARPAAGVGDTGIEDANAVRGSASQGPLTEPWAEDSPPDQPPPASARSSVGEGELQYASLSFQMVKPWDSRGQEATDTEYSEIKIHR

Trypanosoma cruzi = experiment: Trypanosoma cruzi phosphomannomutase and mannose-1-phosphate guanylyltransferase assay; assay type: functional; settings: 10 µM
[5] = molecular target: T2, Arginase-2, mitochondrial (Homo sapiens) (UniProt P78540); experiment: in vitro enzyme assay to detect the production of urea directly proportional to the activity of Arginase II; assay type: functional; settings: 33.3 µM; further: in the data most compounds retested in dose-response had high values
T2 sequence (whole entry): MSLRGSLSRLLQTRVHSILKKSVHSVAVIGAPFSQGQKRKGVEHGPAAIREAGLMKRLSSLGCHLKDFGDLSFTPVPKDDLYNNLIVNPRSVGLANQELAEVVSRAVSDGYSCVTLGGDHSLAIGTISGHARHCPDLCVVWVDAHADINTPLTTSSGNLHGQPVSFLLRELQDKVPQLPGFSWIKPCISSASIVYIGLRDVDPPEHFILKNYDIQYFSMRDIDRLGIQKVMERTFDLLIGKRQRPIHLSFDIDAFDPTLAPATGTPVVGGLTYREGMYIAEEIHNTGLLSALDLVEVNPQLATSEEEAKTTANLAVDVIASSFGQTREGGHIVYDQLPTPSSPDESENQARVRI

[6] = molecular target: T3, Proteasome subunit beta (Trypanosoma cruzi) (UniProt O96673); experiment: Trypanosoma cruzi proteasome chymotrypsin-like activity (TcProtChymo) assay.; further: in the data most compounds retested in dose-response had high values; assay type: functional; settings: 9.37 µM
T3 sequence (whole entry): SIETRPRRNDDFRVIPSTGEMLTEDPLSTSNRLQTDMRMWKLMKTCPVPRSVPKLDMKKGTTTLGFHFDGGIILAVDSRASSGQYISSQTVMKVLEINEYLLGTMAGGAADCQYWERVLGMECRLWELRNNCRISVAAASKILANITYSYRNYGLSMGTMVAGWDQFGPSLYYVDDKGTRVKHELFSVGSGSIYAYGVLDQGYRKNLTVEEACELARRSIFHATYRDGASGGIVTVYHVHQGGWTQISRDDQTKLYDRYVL

Homo sapiens = species on record: Homo sapiens; experiment: To identify inhibition of the IFN signalling (Jak-Stat) pathway via expression of an eGFP reporter gene under the control of an IFN-stimulated response element (ISRE) containing MxA promoter.; assay type: functional; settings: 30 µM
[7] = molecular target: T4, Tyrosyl-tRNA synthetase, putative (Trypanosoma cruzi (strain CL Brener)) (UniProt Q4DSP6); experiment: Trypanosoma cruzi tyrosyl tRNA synthetase (TcYRS) _High Tyrosine SOP; assay type: functional; settings: 30 µM; further: in the data most compounds retested in dose-response had high values
T4 sequence (whole entry): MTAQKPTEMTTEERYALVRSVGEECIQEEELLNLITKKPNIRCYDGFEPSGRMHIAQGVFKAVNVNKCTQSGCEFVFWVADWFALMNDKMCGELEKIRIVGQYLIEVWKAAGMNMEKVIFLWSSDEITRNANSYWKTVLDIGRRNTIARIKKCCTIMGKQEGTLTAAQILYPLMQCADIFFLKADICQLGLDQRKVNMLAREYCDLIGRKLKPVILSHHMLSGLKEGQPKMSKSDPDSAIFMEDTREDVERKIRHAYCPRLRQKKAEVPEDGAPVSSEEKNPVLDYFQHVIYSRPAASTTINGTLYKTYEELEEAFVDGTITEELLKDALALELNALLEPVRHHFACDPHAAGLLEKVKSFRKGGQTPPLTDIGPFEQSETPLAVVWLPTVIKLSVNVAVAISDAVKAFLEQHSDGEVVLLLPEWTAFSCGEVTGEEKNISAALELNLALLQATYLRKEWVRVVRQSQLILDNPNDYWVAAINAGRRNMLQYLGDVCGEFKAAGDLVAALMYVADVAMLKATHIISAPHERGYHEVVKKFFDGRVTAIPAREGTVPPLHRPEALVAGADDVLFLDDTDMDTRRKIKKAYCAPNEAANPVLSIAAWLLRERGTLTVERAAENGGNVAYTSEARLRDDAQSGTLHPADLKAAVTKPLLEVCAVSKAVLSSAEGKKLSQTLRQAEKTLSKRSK

[8] = molecular target: T4, Tyrosyl-tRNA synthetase, putative (Trypanosoma cruzi (strain CL Brener)); experiment: Trypanosoma cruzi tyrosyl tRNA synthetase (TcYRS) SOP; assay type: functional; settings: 30 µM
[9] = molecular target: Chromo domain-containing protein 1 (Saccharomyces cerevisiae (strain ATCC 204508 / S288c) (Baker's yeast)) (UniProt P32657); experiment: ScCHD-1 Enzyme Inhibition Assay; assay type: functional; settings: 30 µM; further: in the data most compounds retested in dose-response had high values
Chain of Chromo domain-containing protein 1 (Saccharomyces cerevisiae (strain ATCC 204508 / S288c) (Baker's yeast)) (P32657 whole entry, the tested form may be a part): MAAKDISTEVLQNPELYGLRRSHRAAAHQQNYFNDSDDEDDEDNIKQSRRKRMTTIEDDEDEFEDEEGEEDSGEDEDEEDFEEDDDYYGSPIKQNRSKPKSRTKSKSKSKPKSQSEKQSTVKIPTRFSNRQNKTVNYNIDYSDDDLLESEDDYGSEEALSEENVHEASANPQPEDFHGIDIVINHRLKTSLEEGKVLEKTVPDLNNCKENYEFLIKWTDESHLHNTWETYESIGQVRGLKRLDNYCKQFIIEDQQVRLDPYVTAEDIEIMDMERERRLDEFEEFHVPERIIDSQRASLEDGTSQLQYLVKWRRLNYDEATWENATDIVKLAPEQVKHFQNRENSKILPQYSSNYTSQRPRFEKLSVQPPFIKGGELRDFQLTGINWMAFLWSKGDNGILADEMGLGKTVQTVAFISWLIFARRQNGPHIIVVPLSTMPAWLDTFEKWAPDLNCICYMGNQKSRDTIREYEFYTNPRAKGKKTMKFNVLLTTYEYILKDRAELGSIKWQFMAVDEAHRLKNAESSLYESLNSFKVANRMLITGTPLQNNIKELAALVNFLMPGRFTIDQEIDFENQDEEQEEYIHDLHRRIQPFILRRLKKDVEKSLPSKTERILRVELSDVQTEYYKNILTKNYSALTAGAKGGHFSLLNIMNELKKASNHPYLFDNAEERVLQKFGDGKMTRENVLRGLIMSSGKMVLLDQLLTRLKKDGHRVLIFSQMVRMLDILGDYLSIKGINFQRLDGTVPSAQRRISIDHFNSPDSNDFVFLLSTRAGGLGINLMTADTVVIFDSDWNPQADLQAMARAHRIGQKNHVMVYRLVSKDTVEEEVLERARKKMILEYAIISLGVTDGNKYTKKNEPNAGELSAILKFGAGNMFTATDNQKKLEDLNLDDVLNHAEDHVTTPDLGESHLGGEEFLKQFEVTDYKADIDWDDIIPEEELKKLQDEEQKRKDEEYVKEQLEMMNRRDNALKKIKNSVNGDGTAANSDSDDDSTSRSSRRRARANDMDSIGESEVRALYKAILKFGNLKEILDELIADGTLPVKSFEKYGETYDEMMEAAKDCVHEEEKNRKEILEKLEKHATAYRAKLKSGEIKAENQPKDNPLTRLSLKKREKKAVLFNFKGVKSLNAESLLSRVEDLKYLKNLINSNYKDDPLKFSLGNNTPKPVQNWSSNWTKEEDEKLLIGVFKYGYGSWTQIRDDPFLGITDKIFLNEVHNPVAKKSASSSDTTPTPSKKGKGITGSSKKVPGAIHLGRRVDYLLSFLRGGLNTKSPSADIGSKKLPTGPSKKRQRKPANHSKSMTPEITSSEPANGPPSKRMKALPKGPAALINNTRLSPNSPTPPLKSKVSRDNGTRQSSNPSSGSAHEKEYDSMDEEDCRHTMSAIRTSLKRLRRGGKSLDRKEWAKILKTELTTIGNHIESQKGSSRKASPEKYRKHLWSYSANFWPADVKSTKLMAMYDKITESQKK

| Compound | Percent Effect [1] [%] | Percent Effect [2] [%] | Percent Effect [3] [%] | Percent Effect [4] [%] | Percent Effect (Trypanosoma cruzi) [%] | Percent Effect [5] [%] | Percent Effect [6] [%] | Percent Effect (Homo sapiens) [%] | Percent Effect [7] [%] | Percent Effect [8] [%] | Percent Effect [9] [%] |
| --- | --- | --- | --- | --- | --- | --- | --- | --- | --- | --- | --- |
| O=C(NCC(F)(F)F)NC1CCCc2c1cnn2CCO (configuration not stated) | -4.5 | 16 | -9.15 | 18.8 | 5.36 | 12.5 | 12.4 | 7.67 | 2.73 | 16.1 | 105 |
| CN(C)CC1(O)CCN(S(=O)(=O)c2ccc(F)cc2)C1 (configuration not stated) | -4.76 | 20.3 | 6.17 | -4.76 | 3.36 | -3.94 | 17.3 | 10.1 | 5.38 | 9.09 | 65.3 |
| Cc1cc(C(C)NC(=O)N2CCC(n3cncn3)CC2)c(C)s1 (configuration not stated) | -4.4 | 7.59 | -0.225 | 9.65 | 1.23 | -2.28 | -4.01 | 3.67 | 1.48 | 3.8 | -3.57 |
| O=C(c1ccc(O)c(Cl)c1)N1CCC(c2n[nH]c(C3CC3)n2)CC1 | -6.1 | 3.8 | -0.285 | -6.96 | -5.44 | -1.5 | 9.61 | 8.98 | 1.04 | 0 | -0.322 |
| Cc1ccc(CNC(c2ccccc2)c2nccn2C)cc1C (configuration not stated) | -0.655 | 18.9 | -5.59 | 9.13 | 2.32 | -0.554 | 8.08 | 30.7 | 10.9 | 25.6 | -5.06 |
| O=C(CCc1cc2n(n1)CCCN(C(=O)c1cccnc1)C2)NC1CC1 | -2.13 | 4.17 | -1.68 | -4.93 | -3.21 | -2.21 | 10.7 | 4.24 | 0 | 7.69 | -2.05 |
| Cc1nn(C)c(Cl)c1C1CCCN1C(=O)c1cc(Cl)c[nH]1 (configuration not stated) | -2.13 | 2.7 | 0.443 | 9.97 | -1.79 | 2 | -1.62 | 2.15 | 7.39 | 3.7 | 2.56 |
| CCC1=N[C@@]2(CC[C@@H]3CN(CC4CC4)C[C@@H]32)C(=O)N1C | -4.94 | 10.8 | 1.5 | 0.724 | -1.86 | 0.319 | 19.2 | -28.1 | 0 | 15.4 | -3.77 |
| COc1ccc(CN2C[C@@H](OCc3ccccn3)[C@H]3COC[C@H]32)cc1 | -4.56 | -8.11 | -0.636 | -1.37 | -3.62 | 6.05 | 20.1 | 22.6 | -1.08 | 12.8 | 2.02 |
| O=C(c1ccn(-c2cccc(Cl)c2)n1)N1CCN(C2CC2)CC1 | -11.5 | 10.4 | -3.12 | 2.64 | -4.49 | -1.78 | 27.5 | 29.6 | -0.971 | -4.88 | -3.18 |
| CN(Cc1ccsc1)C(=O)CS(=O)(=O)Cc1ccc(Cl)c(Cl)c1 | -1.27 | -5.2 | 10.5 | -5.21 | 7.15 | 0.21 | 15.6 | 7.44 | -13.3 | 0 | -13.1 |
| Cc1cn2c(n1)CCC(NC(=O)c1cc(C(C)C)no1)C2 (configuration not stated) | -4.48 | 10.4 | 2.99 | 6.7 | 1.67 | 1.05 | 4.93 | 3.25 | 6.67 | 14.1 | -23 |
| COc1ccc2c(ccn2CCC(=O)O)c1 | -6.14 | 4 | -3.9 | -8.49 | -8.45 | -7.22 | 6.1 | 21.8 | 3.17 | -5.13 | -7.85 |
| COc1ccc(CN(C)CC2(O)CCN(C(=O)c3cccn3C)C2)cc1 (configuration not stated) | -9.44 | -1.35 | 5.12 | 2.88 | -1.78 | -7.19 | -1.87 | 11.8 | -2.15 | -3.9 | -10.2 |
| CC(C)Oc1ncnc2c1CCN(C(=O)c1cccn1C)CC2 | -3.69 | 13.3 | 9.51 | -7.87 | -4.53 | -3.03 | 11.2 | 9.21 | 2.13 | 8.97 | -0.243 |
| O=C(CN1CCC(N2CCNC2=O)CC1)NCC(F)(F)F | -3.52 | 17.7 | -4.25 | 3.47 | -2.36 | 4.56 | 5 | 9.87 | 5.42 | 13.9 | -4.76 |
| COc1ccc(C2OC(COc3ccccc3Br)=NN2C(C)=O)cc1 (configuration not stated) | -1.41 | 13 | -0.88 | -8.22 | -5.23 | 3.23 | 9.22 | 4.18 | 0 | 1.28 | -8.68 |
